Experimental data published in ChEMBL document CHEMBL3433997, “St. Jude Leishmania screening dataset” (2016).
Values joined by “and” are separate entries in the source; they are usually repeats but may differ in a detail not shown here. Identical values can stand only once.

biological target: Glucose transporter (Leishmania mexicana) (UniProt O61059); assay: ST_JUDE_LEISH: Cytotoxicity at 2uM final concentration against transgenic Leishmania Mexicana promastigotes LmGT2 that are glucose transport deficient and complemented with the L. Mexicana glucose transporter 2. Activity is measured by DNA content using SYBR green in vitro; assay type: functional

Question: `COCCNCc1ccc(-c2ccc(CN(C(=O)NC3CCCCC3)C3CCN(Cc4ccccc4)CC3)cc2)cc1` was tested. Which inhibition did it give?
Answer: -1.48%

Question: With `CCC1(C)CC(CCNCc2ccccc2O)(c2ccc(F)cc2)CCO1` (centres undefined) as the compound, how does the inhibition read?
Answer: -0.21%

Question: How did the inhibition turn out when `CC[C@H]1CN2CC[C@H]1C[C@@H]2[C@H](O)c1ccnc2ccc(O)cc12` was run?
Answer: 0.24%

Question: Which inhibition does the source give for `O=C(C=Cc1ccccc1O)N1CCC(CN2CCC(c3c[nH]c4ccccc34)CC2)CC1` here?
Answer: 2.49%

Question: For `COc1ccc2[nH]cc(C3CC4CCC(C3)N4CCC3CCN(C(=O)/C=C/c4ccc(Cl)c(Cl)c4)CC3)c2c1` (centres undefined), which inhibition is on record?
Answer: 0.71%

Question: With `COc1cccc(O)c1CNCC(O)c1cccc(C(F)(F)F)c1` (centres undefined) as the compound, how does the inhibition read?
Answer: 0.29%

Question: With `CN(Cc1ccccc1)C1CCN(CCc2c[nH]c3ccc(F)cc23)CC1` as the compound, how does the inhibition read?
Answer: 7.12%

Question: How did the inhibition turn out when `CCN(Cc1ccccc1)CC(O)c1ccc(Cl)c(Cl)c1` (centres undefined) was run?
Answer: 1.21%

Question: With `CCCc1ccc2c(c1O)CCC(N(CCC)CCC)C2` (centres undefined) as the compound, how does the inhibition read?
Answer: 2.48%

Question: `O=C(NC1CCC(CN2CCC(c3c[nH]c4ccccc34)CC2)CC1)c1csc(-c2cccc(Cl)c2Cl)n1` (centres undefined) was tested. Which inhibition did it give?
Answer: 2.71%

Question: With `N#Cc1c(Cl)cccc1Oc1ccc(S(=O)(=O)N2CCC(CN3CCC(c4c[nH]c5ccccc45)CC3)CC2)cc1` as the compound, how does the inhibition read?
Answer: -0.73%

Question: Which inhibition does the source give for `O=C(C=Cc1ccc(-c2ccccc2)cc1)NC1CCC(CN2CCC(c3c[nH]c4ccccc34)CC2)CC1` (centres undefined) here?
Answer: 6.53% and 3.78%

Question: How did the inhibition turn out when `CC(Cc1ccc(OCCCCOc2ccccc2)cc1)NCCC1CCCN1C` (centres undefined) was run?
Answer: 103%

Question: With `O=C(NC1CCC(CN2CCC(c3c[nH]c4ccccc34)CC2)CC1)c1cc2ccccc2s1` (centres undefined) as the compound, how does the inhibition read?
Answer: -5.56% and 1.62%

Question: `O=C(/C=C/c1c(Cl)cccc1Cl)NC1CCC(CN2CCC(c3c[nH]c4ccccc34)CC2)CC1` (centres undefined) was tested. Which inhibition did it give?
Answer: 6.66% and 4.94%

Question: `Cc1cccc2[nH]cc(C3CCN(CC4CCC(NC(=O)/C=C/c5ccc(Cl)c(Cl)c5)CC4)CC3)c12` (centres undefined) was tested. Which inhibition did it give?
Answer: 0.15%

Question: How did the inhibition turn out when `COC(=O)c1ccc(CC(C)NCC(O)c2cccc(I)c2)cc1` (centres undefined) was run?
Answer: 0.29%

Question: `COCCSc1ccc(CC(C)NCC(O)c2cccc(Cl)c2)cc1` (centres undefined) was tested. Which inhibition did it give?
Answer: 0.74%

Question: `CCCCn1c(C)c(C(=O)OCC)c2cc(OC(C)=O)c(Br)cc21` was tested. Which inhibition did it give?
Answer: 3.29%

Question: How did the inhibition turn out when `CN1CC=C(c2c[nH]c3ccc(Sc4ccccc4)cc23)CC1` was run?
Answer: 3.42%

Question: Which inhibition does the source give for `NC(=O)CN1CC=C(c2c[nH]c3ccc(Br)cc23)CC1` here?
Answer: 0.77%

Question: Which inhibition does the source give for `FC(F)(F)c1ccc(NC(=S)NC2CCC(CN3CCC(c4c[nH]c5ccccc45)CC3)CC2)cc1` (centres undefined) here?
Answer: 3.66% and 2.93%

Question: How did the inhibition turn out when `Cc1ccc(CC(C)(C)NCC(O)c2cccc(C(F)(F)F)c2)cc1` (centres undefined) was run?
Answer: 3.49%

Question: How did the inhibition turn out when `O=C(/C=C/c1ccc(O)cc1)NC1CCC(CN2CCC(c3c[nH]c4ccccc34)CC2)CC1` (centres undefined) was run?
Answer: -0.07%

Question: With `Cc1[nH]c2ccccc2c1C1=CCN(CCCCC2(C)C(=O)Nc3ccccc32)CC1` (centres undefined) as the compound, how does the inhibition read?
Answer: -0.37%

Question: With `O=C(NC1CCC(N2CCC3(CC2)C(=O)NCN3c2ccccc2)CC1)c1cc2ccccc2[nH]1` (centres undefined) as the compound, how does the inhibition read?
Answer: 0.13%

Question: For `CC[C@H]1CN2CC[C@H]1C[C@H]2[C@H](O)c1cc(-c2cccc(C)c2)nc2ccc(OC)cc12`, which inhibition is on record?
Answer: 4.03%

Question: With `CCOC(C(=O)OCCN(C(C)C)C(C)C)(c1ccccc1)c1ccccc1` as the compound, how does the inhibition read?
Answer: -0.37%

Question: Which inhibition does the source give for `OC(CNCc1ccccc1OC(F)F)c1cccc(C(F)(F)F)c1` (centres undefined) here?
Answer: 1.62%

Question: `C#CCN1CCC2=C(C1)c1c(O)cc(C(C)C(C)CCc3ccc(F)cc3)cc1OC2(C)C` (centres undefined) was tested. Which inhibition did it give?
Answer: -1.42%

Question: How did the inhibition turn out when `COc1ccc(C(=O)C2CC2CN2CC=C(c3c[nH]c4cccc(Br)c34)CC2)cc1` (centres undefined) was run?
Answer: 2.11%

Question: How did the inhibition turn out when `Oc1ccccc1CN1CCC(CCOC(c2ccccc2)c2ccc(Cl)cc2)CC1` (centres undefined) was run?
Answer: 13.9%

Question: How did the inhibition turn out when `CN(C)CCc1c[nH]c2ccc(C(=O)Nc3ccc(-c4ccncc4)cc3)cc12` was run?
Answer: 0.61%

Question: Which inhibition does the source give for `CCCCNC(c1ccc(Cl)cc1)C(O)c1ccc(Cl)cc1` (centres undefined) here?
Answer: 9.91%

Question: With `CN(CC(=O)N1CCN(S(=O)(=O)c2cccc(Cl)c2)CC1CN1CCCC1)c1ccc(Cl)c(Cl)c1` (centres undefined) as the compound, how does the inhibition read?
Answer: 2.07%

Question: `CN(C)c1cccc(CN2CC=C(c3c[nH]c4ccc(Cl)cc34)CC2)c1` was tested. Which inhibition did it give?
Answer: 4.91%

Question: `COC(=O)c1ccc(CC(C)NCC(O)c2cccc(Cl)c2Cl)cc1` (centres undefined) was tested. Which inhibition did it give?
Answer: 3.04%

Question: With `O=C(NC1CCC(CN2CCC(c3c[nH]c4ccccc34)CC2)CC1)[C@H]1Cc2ccccc2CN1` (some centres undefined) as the compound, how does the inhibition read?
Answer: 4.44%

Question: `CCN(CC)CCN1C(=O)C(O)(c2ccccc2Cl)c2c1cc(C(N)=O)cc2C(F)(F)F` (centres undefined) was tested. Which inhibition did it give?
Answer: 2.69%
